About 83,000 compounds went through this panel and 20% of them were active in at least one assay; those are over-represented in the sample as a whole.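 Single-dose data. Exposure time 48 hours. Values below 10 considered active.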 A number with no mark means an inactive call. Calls of active or inactive are those of the source.
tested on: OVCAR-8 ovarian; assay: NCI-60 one-dose screen, 48 h (100 = growth as untreated, 0 = no growth, -100 = all killed); details: 10 µM unless noted
Protocol: Growth inhibition of the OVCAR-8 human tumor cell line is measured as a screen for anti-cancer activity. Cells are grown in 96 well plates and exposed to the test compound for 48 hours. Compounds are tested at a single concentration, which is 10^-5 M for most compounds. The reported endpoint is percent growth (GI% or GIPRCNT), where numbers from 0 - 100% represent growth inhibition, and numbers from -100% - 0 represent cell death. For example, a value of 40 represents 60% growth inhibition. A value of 0 means no net growth occurred over the course of the experiment. A value of -40 indicates 40% of cells at the beginning of the experiment died by the end of the experiment. A value of -100 means all cells are dead at the end of the experiment.
NCI-60 Human Tumor Cell Lines Screen was performed using the standard one-dose NCI protocol, which is described in more detail at https://dtp.cancer.gov/discovery_development/nci-60/default.htm.
Compounds with GIPRCNT values below 10 were considered active. Activity score was based on GIPRCNT using the following formula: […]
Score is 0 for GIPRCNT values of 100 or above, 50 for GIPRCNT values of 0, and 100 for GIPRCNT values of -100.

SMILES	growth
CCN1C(=O)N(CC)C2Nn3c(s/c(=C\c4cccc([N+](=O)[O-])c4)c3=O)=NC21 (stereo not given)	44.7%
COc1ccc(CNC(=O)C(O)C(Cc2ccccc2)NC(=O)c2[nH]c3ccccc3c(=O)c2C)cc1OC (stereo not given)	103%
CCN(CC)S(=O)(=O)c1cccc(-c2ccc3c(NC(=O)C4CC4)n[nH]c3c2)c1	14.7% [6.25 µM]
NC(=N\N=C/c1ccccc1[N+](=O)[O-])/C(N)=N\N=C/c1ccccc1[N+](=O)[O-]	109%
O=C(c1ccccc1)c1c(/C=C/c2ccccc2)nc2ccccc2c1/C=C/c1ccc(Br)cc1	102%
COC(=O)c1c2c(c(C)[n+]([O-])c1C)C(=O)C(NCc1ccc(F)cc1)=CC2=O	-5.16% (active)
COc1ccc(OC)c2c1[nH]c(=O)c1c3ncccc3cn21	16.8%
N=C1C(c2nc(-c3ccc(Br)cc3)cs2)=C(O)CN1Cc1cccnc1	16.3%
CCOc1ccccc1-c1cc(-c2cccs2)c(C#N)c(=O)[nH]1	95%
C=CCNc1nc(NN2C(=O)c3cccc4cccc(c34)C2=O)nc(-n2cnc3ccccc32)n1	81.5%
Cc1ccc(S(=O)(=O)NCC[C@@H]2C[C@H]2c2cc3ccccc3s2)cc1	97.3%
Cc1c2c(c(C)c3c1oc1cc(O)ccc13)C(=O)N(CCN1CCCCC1)C2=O	64.2%
N/C(=N/N=C/c1ccccc1)N/N=C\c1ccccc1	65.2%
CC1(c2ccccc2)NC(=O)N(NC(=O)CSc2nc(-c3cccs3)nc3ccccc23)C1=O (stereo not given)	82.4%
Cc1ccc(-c2cc(-c3cccnc3)[nH]c(=O)c2C#N)cc1	103%
O=C(Nc1cccc(C(F)(F)F)c1)Nc1cccc(C(F)(F)F)c1	4.98% (active)
COc1ccc(-c2cc(-c3cc(OC)c(OC)c(OC)c3)c(C#N)c(N3CCOCC3)n2)cc1O	56.3%
Cc1occc1-c1n[nH]c(=S)n1N1C(=O)CSC1=S	101%
COc1ccc(NC(=O)c2nc(-c3cc(OC)c(OC)c(OC)c3)n(-c3cccc4ccccc34)n2)cc1OC	52.5%
O=Cc1ccc(O)c2ncccc12	9.03% (active)

SMILES	growth
O=c1[nH]c2ccccc2n1C1CCN(CCOc2ccccc2)CC1	79%
COc1ccc(-c2cc(-c3cc(OC)ccc3OC)nc(SCC(=O)c3ccccc3)c2C#N)cc1	96.6%
Fc1cnc(NC2CC2)nc1-c1cnc2ccc(N3CCOCC3)cn12	9.65% (active)
N#CC1=C(c2ccc(Br)cc2)NC(SCC(=O)c2ccc(Br)cc2)NC1=O (stereo not given)	103%
CC/C=C\CCC/C=C1/C(=O)C=C[C@@H]1C/C=C\CCCC(=O)O	9.28% (active)
CCN(CC)CCn1nc2c3c(cccc3c1=O)-c1ccccc1-2	23.3%
CCN(CC)CCCC(C)Nc1c2ccc(Cl)cc2nc2ccc(O)cc12 (stereo not given)	30.1%
COc1cc(/C=N/n2c(CN3CCOCC3)nc3ccccc3c2=O)cc(OC)c1OC	96.1%
CCCCCCCCCCCC(c1ccccc1)[N+](C)(C)C (stereo not given)	19.3%
COc1ccc(/C=C/c2c(C(=O)/C=C/c3cccs3)c(C)nc3ccccc23)cc1	77%
O=C1C=C[C@]2(C[C@@H](c3cccc(C(F)(F)F)c3)O[C@@H](c3cccc(C(F)(F)F)c3)O2)O1	38.5%
COc1cc(C(=O)c2cc(C)c3[nH]c4ccc(Cl)cc4c3c2C)cc(OC)c1OC	28.5%
Cn1c(-c2c(N)n(Cc3cccnc3)c3nc(C#N)c(C#N)nc23)nc2ccccc21	80.5%
COc1ccc(-c2cc(-c3ccc(Nc4nc(Nc5ccc(Cl)cc5)nc(Nc5ccc(Cl)cc5)n4)cc3)nc(N)c2C#N)cc1	39.8%
COc1cc(-c2nc(N3CCN(C)CC3)c3ccccc3n2)cc(OC)c1OC	75.7%
O=c1c2cc(F)ccc2sc2c(NCCCN3CCCC3)nc3ccccc3c12	55.6%
O=c1c2c3c(sc2nc(N/N=C/c2ccc(Br)cc2)n1Cc1ccccc1)CCCC3	45.9%
CCN(CC)CCCNc1ccc(Nc2ccc(OC)cc2)cc1	83.1%
CCOc1c(C#N)nnc2c(C#N)c(NC(=O)c3ccccc3)nn12	93.8%
CCCCCCCCCOc1c(OC)cc(C2CC(=O)Nc3c2c(C)nn3-c2nc3ccccc3[nH]2)cc1OC (stereo not given)	-1.61% (active)

Reference: PubChem BioAssay (NCI)
